# Test results taken from ChEMBL document CHEMBL1157539, “Thousands of chemical starting points for antimalarial lead identification” (Nature, 2010).
# How the values were obtained:
# Format in all cases: functional
# [1] = system: Plasmodium falciparum; test: GSK_TCMDC: Inhibition of Plasmodium falciparum 3D7 in whole red blood cells, using parasite LDH activity as an index of growth. Test compounds present at 2uM
# [2] = system: Plasmodium falciparum; test: GSK_TCMDC: Inhibition of Plasmodium falciparum Dd2 in whole red blood cells, using parasite LDH activity as an index of growth. Test compounds present at 2uM
# [3] = system: HepG2; test: GSK_TCMDC: Percent inhibition of human HepG2 cell line. Test compounds present at 10uM.
SMILES,Inhibition [1],Inhibition [2],Inhibition [3]
COCc1nc(-c2ccccc2)nc(N2CCN(C(=O)NC(C)C)CC2)c1Cc1ccccc1F,96%,94%,35%
COc1cccc2c(NN=Cc3ccc(Cl)cc3)ccnc12,99%,39%,26%
Cc1ccc(CN(Cc2ccc(C(=O)N(C)C)cc2)Cc2ccc3c(c2)OCCO3)cc1C,91%,87%,10%
O=C(Nc1ccc(Cl)cc1)c1ccc(CN2CCCN(Cc3ccc(F)cc3)CC2)cc1.O=C(O)C(F)(F)F,91%,8%,48%
COc1ccc2nccc(N(C)CC3(O)CCC(NCc4cc5c(cn4)OCCO5)CC3)c2n1.Cl (stereo not drawn),99%,14%,1%
CN(C)CCn1c(N)c(-c2nc3ccccc3s2)c2nc(C#N)c(C#N)nc21,94%,40%,4%
CCc1ccc(NC(=O)c2cccc(CN3CCCN(Cc4cccc(O)c4)CC3)c2)cc1.O=C(O)C(F)(F)F,99%,50%,53%
Cl.O=C(Nc1cc(Cl)cc(Cl)c1)c1cnn(-c2ccc(F)cc2)c1C1CCNCC1,90%,0%,13%
CCCCCC(C)C(C)c1cc(O)c2c(c1)OC(C)(C)CC2c1cc[n+]([O-])cc1 (stereo not drawn),96%,7%,0%
Cc1ccc2c(c1)nc(N)n2C[C@H](O)c1ccccc1,100%,74%,0%
CCc1c(C)c2ccc3c(c2oc1=O)CN(CCc1ccc(F)cc1)CO3,94%,85%,0%
COc1ccc(-c2nc3c(N)nc(N)nc3nc2-c2ccccc2Cl)cc1.COc1ccc(-c2nc3nc(N)nc(N)c3nc2-c2ccccc2Cl)cc1.Cl,93%,0%,45%
CCN(CC)CCN(Cc1ccc(-c2ccc(C(F)(F)F)cc2)cc1)C(=O)Cn1c(CCc2cccc(F)c2F)cc(=O)cc1-c1ccccc1,94%,64%,33%
Cl.O=C(/C=C/c1ccc(F)cc1)NC1CCC(CCN2CCc3ccccc3CC2)CC1 (stereo not drawn),91%,36%,27%
CCOC(=O)c1ccc(NCc2ccccn2)cc1,99%,0%,0%
NC1=NC(c2ccccc2)(c2ccccc2)C(=O)N1Cc1ccc(-c2cccnc2)cc1.O=CO,99%,94%,15%
COCC(C)n1c(SCC(=O)Nc2cc(C(F)(F)F)ccc2Cl)nc2ccccc2c1=O (stereo not drawn),97%,96%,3%
OCC(c1ccccc1)n1c(COc2ccc(Cl)cc2)nc2c(OCCCN3CCCCC3)cccc21 (stereo not drawn),90%,68%,6%
Cn1nc(-c2ccc(Cl)cc2)c2cc(C(=O)NCCN3CCOCC3)sc21,97%,29%,21%
COc1cc2c(cc1OC)-c1cc(=Nc3c(C)cc(C)cc3C)n(C)c(=O)n1CC2.Cl,92%,29%,14%
O=C(O)C(F)(F)F.OC1CCCN(Cc2ccc(-c3cccc(-c4nc5cc(F)ccc5[nH]4)c3)cc2)C1 (stereo not drawn),99%,49%,28%

SMILES,Inhibition [1],Inhibition [2],Inhibition [3]
Cn1cncc1C(=O)Nc1cccc(-c2ccc(-c3nc4cc(F)ccc4[nH]3)s2)c1,99%,27%,0%
COc1ccc2ncc(F)c(CCN3CCC(CNC(=O)C(=O)c4c[nH]c5ccccc45)CC3)c2n1,100%,99%,48%
Cc1c(-c2cccc(CNCCc3ccc(Cl)cc3)c2)cnc(N)c1C.Cl,87%,30%,9%
O=C1CC(C(=O)O)CC(=O)N1,94%,88%,0%
CCCc1cc(Cc2cnc(N)nc2N)cc(CC)c1OC.Cl,97%,1%,4%
Cc1nc(C)c(-c2ccc(C(=O)c3ccc(Cl)cc3)cc2)c(O)c1Br,97%,95%,10%
Cc1cc(Nc2cccc(C#N)c2)nc(Nc2ccccc2C)n1,95%,46%,10%
CCN(CC)CCN(Cc1ccc(-c2ccc(C(F)(F)F)cc2)cc1)C(=O)Cn1cc(Cc2cnn(C)c2)c(=O)nc1/C=C/c1cccc(F)c1F.O=C(O)C(O)C(O)C(=O)O,95%,98%,11%
C[C@@H](N)C#Cc1cc2c(Nc3ccc(OCc4cccc(F)c4)c(Cl)c3)ncnc2s1.O=CO,89%,23%,17%
O=C(Nc1c(F)cccc1F)c1cccc(-c2nn3ccccc3c2-c2ccnc(Nc3cccc(-c4cnco4)c3)n2)c1,95%,94%,96%
O=C(Cc1ccc(-c2ccccc2)cc1)N[C@H]1CCN(Cc2ccc(OCCCN3CCCCC3)cc2)C1,99%,27%,36%
CS(=O)(=O)c1ccc(CNCc2cccc(-c3cccc(-c4nc5cc(C(F)(F)F)ccc5[nH]4)c3)c2)cc1.O=C(O)C(F)(F)F,100%,96%,5%
CCCCCCCCN1CCN(CCCCCCNc2c3ccccc3nc3ccccc23)CC1.Cl,100%,100%,100%
O=C(O)C(F)(F)F.O=C1CCCN1CCCNCc1cccc(-c2ccc(-c3nc4cc(C(F)(F)F)ccc4[nH]3)cc2)c1,100%,96%,15%
COc1cccc(NC(=O)Nc2ccc(-c3oc(C(=O)NCC(c4ccccc4)N(C)C)cc3-c3ccncc3)cc2)c1.O=C(O)C(F)(F)F (stereo not drawn),100%,99%,6%
Cc1cc(=O)oc2c1ccc1oc(C(O)c3ccc(Cl)cc3)c(C)c12 (stereo not drawn),95%,96%,0%
CCN1CCC(N(Cc2ccc(-c3ccc(C(F)(F)F)cc3)cc2)C(=O)Cn2c(CCc3cccc(F)c3F)nc(=O)c3ccccc32)CC1.O=C(O)C(O)C(O)C(=O)O,95%,95%,99%
CCC[C@@H]([C@@H](CC1CCCCC1)C(=O)N[C@@H](CCCCNS(C)(=O)=O)C(=O)Nc1nccs1)N(O)C=O,100%,74%,0%
O=S(=O)(c1csc2ccccc12)N(CCC(O)(C(F)(F)F)C(F)(F)F)Cc1cccc(O)c1,100%,100%,0%
Cc1ccc(C(=O)c2oc3ccc4c(C)cc(=O)oc4c3c2C)cc1,86%,48%,0%
CCCOc1ccc(N2C(N)=NC(N)=NC2(C)C)cc1.Cl,97%,2%,1%

SMILES,Inhibition [1],Inhibition [2],Inhibition [3]
CCOC(=O)COc1cccc(CNc2ccc3nc(N)nc(N)c3c2)c1,100%,99%,18%
CN(C(=O)/C=C/c1ccccc1F)C1CCN(CCCCCNC(=O)/C=C/c2ccc(Cl)c(Cl)c2)CC1,89%,59%,73%
Cc1cccc(CN2CCCC3(CCN(Cc4ccccc4O)C3)C2)c1 (stereo not drawn),99%,76%,14%
O=C(Nc1cccc(-c2ccc(-c3nc4ccccc4[nH]3)cc2)c1)c1ccncc1,100%,58%,30%
Cc1cc(N[C@@H](Cc2ccccc2)C(=O)NCc2cccc(F)c2)nc(NCCOc2ccccc2)n1.O=C(O)C(F)(F)F,97%,7%,0%
O=C(O)C(F)(F)F.c1cncc(CCNCc2ccc(-c3ccc(CNC4Cc5ccccc5C4)cc3)cc2)c1,92%,29%,32%
Cc1ccc(F)c(OCC2CCN(c3ncc(C(=O)NC4CC4)cc3Cl)CC2)c1,96%,95%,9%
CC[C@H](C)CNC(=O)c1cncc(-c2cccc(CNCCCc3ccccc3)c2)c1.O=C(O)C(F)(F)F,95%,0%,9%
FC(F)c1nc2ccccc2n1-c1nc(N2CCOCC2)nc(N2CCOCC2)n1 [ZSTK-474],99%,99%,47%
Cc1cc(=NN=Cc2ccccc2F)c2ccccc2[nH]1,100%,81%,14%
CC1(C)N=C(N)N=C(N)C1c1ccc(Cl)c(Cl)c1.Cl (stereo not drawn),95%,0%,47%
COC(=O)c1cccc(CNCc2ccc(-c3ccc(-c4nc5cc(C(F)(F)F)ccc5[nH]4)s3)cc2)c1.O=C(O)C(F)(F)F,100%,96%,34%
Cc1cc(NC(=O)NCCN2CCC(NC(=O)c3cccc(Br)c3)C2)c2ccccc2n1.O=C(O)C(F)(F)F (stereo not drawn),100%,60%,0%
CC(=O)Nc1ccc2[nH]cc(C3CCN(CCC4CCN(C(=O)/C=C/c5ccc(Cl)c(Cl)c5)CC4)CC3)c2n1,100%,80%,16%
Cc1cc(N[C@@H](Cc2ccccc2)C(=O)Nc2ccccc2)nc(NCC2CCCCC2)n1.O=C(O)C(F)(F)F,98%,55%,12%
O=C(O)c1ccc2nc(-c3ccccn3)c(-c3ccccn3)nc2c1,97%,18%,3%
O=C(Nc1cccc(C(F)(F)F)c1)NC1CCN(c2ccnc3ccccc23)C1.O=C(O)C(F)(F)F (stereo not drawn),100%,69%,23%
Cl.O=S(=O)(Nc1cc2c(cc1O)CCN(C1CCC1)CC2)c1ccc(-c2ccc(F)cc2)cc1,100%,99%,16%
O=C(Nc1ccnc(-c2cccnc2)n1)c1cc(C(F)(F)F)cc(C(F)(F)F)c1,95%,12%,22%
